± gives the standard deviation.
What follows are sequences tested on EfPiwi piRISC loaded with piRNA #1 (26 nt) (assay: pre-steady-state target cleavage rate (min^-1); auxiliary factor: 500 nM Ephydatia muelleri Gtsf1; guide: piRNA #1 5'p-UGAGGUAGUAGGUUGUAUAGUAUCCA; MIWI and MILI are mouse PIWI proteins and EfPiwi is from a freshwater sponge; tags in brackets are library labels; higher = faster piRNA-guided slicing of the target).
How it was run: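 In HEPES–potassium acetate buffer at 33 °C, […] transcribed, DNA-blocked target RNA library was mixed with 1 nM active affinity-purified piRISC carrying one synthetic guide, with or without 500 nM GTSF1 partner protein, for 0–8 or 0–960 min. Uncleaved targets were sequenced and normalised to depth and to weakly complementary targets; three trials were pooled and k3 was capped at 0.0001 min^-1. The pre-steady-state cleavage rate followed from a burst-and-steady-state fit.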
GGAGAGGAUACUAUACAAUCCUACUACCUCA was tested, and the “pre-steady-state target cleavage rate” value was 0.00878 ± 0.0059.
In the case of GGAGACCUAACUAUACAAACCUACUACCUCA, the “pre-steady-state target cleavage rate” value is reported as 0.00462 ± 0.0028.
For GGAGACGAUACUAUACACACCUACUACCUCA, the “pre-steady-state target cleavage rate” value was 0.0061 ± 0.0026.
GGAGAGGAUACUAUACAUCCUUCUACCUCA was tested, and the “pre-steady-state target cleavage rate” value was 0.00362 ± 0.0026.
With GGAGACGAUCCUAUACAACCUACUACCUCA the “pre-steady-state target cleavage rate” value was 0.0157 ± 0.0085.
For GGAGACCAUACUAUACAACCUACUAUCCUCA, the “pre-steady-state target cleavage rate” value was 0.00375 ± 0.0028.
For GGAGACCUAUGAUAUGUUCCUACUCCCUCA, the “pre-steady-state target cleavage rate” value was under 0.0001.
For GGAGACCUAACUAUACAACCUAGUAGCUCA, the “pre-steady-state target cleavage rate” value was 0.00484 ± 0.0035.
GGAGUGGAUACUAUACUACCUACUUCCUCA was tested, and the “pre-steady-state target cleavage rate” value was 0.00222 ± 0.0021.
In the case of “GGAGACCUUACUAUACAACCUACUACCUCG [g2:g22:cont:t1G]”, the “pre-steady-state target cleavage rate” value is reported as 0.062 ± 0.022.
With GGAGACCUAUGAUAACAAGGAACUACCUCA the “pre-steady-state target cleavage rate” value was under 0.0001.
With GGAGACCUAUCUAUACAACCUAGUACGUCA the “pre-steady-state target cleavage rate” value was 0.00316 ± 0.0024.
“GGAGACGAUACUAUACAACCUACUUGGAGA [g7:g24:cont:t1A]” was tested, and the “pre-steady-state target cleavage rate” value was 0.00429 ± 0.0022.
GGAGACGAUACUAUACAACCCUACUACCUCA was tested, and the “pre-steady-state target cleavage rate” value was 0.00604 ± 0.0029.
With GGAGUGGAUACUAUACAACCUACUUGCUCA the “pre-steady-state target cleavage rate” value was 0.0047 ± 0.0026.
GGAGAGGAUACAUAUACAACCUACUACCUCA was tested, and the “pre-steady-state target cleavage rate” value was 0.0587 ± 0.024.

Reference: the supplement of paper PMC10338343
